Experimental data from PubChem BioAssay (NCATS).
Records with an inconclusive call do not appear. A call without a number means that no potency is given here. Activity calls are given as the source filed them. Calls come from the whole dose curve; as a rule, active = well fitted curve in the direction sought with a large enough effect; inconclusive = small, poorly fitted or top-dose-only effect, or another doubt; inactive = no such curve, though single readings can be large; an effect the other way counts as inactive or inconclusive.

Assays:
[1] = molecular target: Metallo-beta-lactamase type 2 (Klebsiella pneumoniae) (UniProt C7C422); assay: qHTS to identify inhibitors of the New Delhi Metallo-beta-lactamase (NDM): assay validation screen against the NCATS LOPAC Collection (AID 1794843); details: NDM-1 enzyme, nitrocefin hydrolysis, absorbance 485 nm; series mostly up to 38.4 µM
Summary of the method: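 Absorbance at 485 nm from nitrocefin turnover (50 uM solution added), read at plateau, gives the read-out. Compounds in DMSO were incubated first with 2 nM final NDM-1 in pH 7.0 HEPES buffer containing 1 uM ZnSO4 and 0.01% Tween20.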

[2] = molecular target: Glutathione peroxidase 1 (Homo sapiens) (UniProt P07203); assay: Primary qHTS Assay for Inhibitors of Recombinant Selenoprotein Glutathione Peroxidase 1 (GPX1) (AID 1845191); details: recombinant GPX1, GR-coupled NADPH fluorescence, 15 min; series mostly up to 48.8 µM; note: nearly all actives have a fitted effect of over 65% in size; note: potency is the fitted concentration of half-maximal effect
Summary of the method: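 GR-coupled readout: NADPH consumption tracked by fluorescence, ex 340/em 450 nm, at t=0 and after 15 min at RT. Final mix 10 nM GPX1, 1 mM GSH, 0.5 mM CHP, 0.5 mM NADPH, 100 nM GR, 0.01% BSA, following 30 min enzyme–compound preincubation.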

[3] = molecular target: Phospholipid hydroperoxide glutathione peroxidase GPX4 (Homo sapiens) (UniProt P36969); assay: Primary qHTS Assay for Inhibitors of Recombinant Selenoprotein Glutathione Peroxidase 4 (GPX4) (AID 1845192); details: recombinant GPX4, GR-coupled NADPH fluorescence, 15 min; series mostly up to 50 µM; note: nearly all actives have a fitted effect of over 65% in size; note: potency is the fitted concentration of half-maximal effect
Summary of the method: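 Steps: GPX4 plus compound, 30 min RT; add GR/GSH/NADPH master mix; start with cumene hydroperoxide; read 340/450 nm fluorescence at 0 and 15 min. Finals were 200 nM GPX4, 1 mM GSH, 0.5 mM CHP, 0.5 mM NADPH, 100 nM GR.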

[4] = molecular target: Luciferin 4-monooxygenase (Photinus pyralis) (UniProt P08659); assay: Primary firefly luciferase (FLuc) qHTS assay for identification of artifact compounds. (AID 1845220); details: purified firefly luciferase, luminescence, 5 min; series mostly up to 54.1 µM; note: nearly all actives have a fitted effect of over 60% in size; note: potency is the fitted concentration of half-maximal effect
Summary of the method: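 Enzymatic FLuc inhibition assay: compounds pre-exposed to luciferin/ATP (10 uM each) for 15 min, then purified P. pyralis enzyme at 10 nM added. Read-out: luminescence at 5 min.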

[5] = Primary fluorescence-based thiol-reactive (MSTI) qHTS assay for identification of artifact compounds. (AID 1845221); details: MSTI thiol-reactivity probe, 1 h; series mostly up to 53.8 µM;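 note: thiol-reactive compounds lower the probe fluorescence signal; nearly all actives have a fitted effect of over 65% in size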
Summary of the method: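 Reactivity toward the thiol probe MSTI (4 uM) is scored by fluorescence at Ex/Em 525/598 nm after 1 h at room temperature. Acetyl-MSTI and MSTI define the activity scale.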

[6] = system: Nanoluciferase (engineered Oplophorus gracilirostris luciferase); assay: Primary Nanoluciferase (NLuc) qHTS assay for identification of artifact compounds. (AID 1845222); details: NLuc-conditioned medium, Nano-Glo luminescence, 5 min; series mostly up to 54.1 µM; note: potency is the fitted concentration of half-maximal effect
Summary of the method: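 S16 cell supernatant NLuc, 1:55; cpds qHTS; 15 min RT dark; Nano-Glo substrate 1:100, 5 min; luminescence; Hill fit of % inhibition.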

Sequence of Phospholipid hydroperoxide glutathione peroxidase GPX4 (Homo sapiens) (P36969 whole entry, looked up): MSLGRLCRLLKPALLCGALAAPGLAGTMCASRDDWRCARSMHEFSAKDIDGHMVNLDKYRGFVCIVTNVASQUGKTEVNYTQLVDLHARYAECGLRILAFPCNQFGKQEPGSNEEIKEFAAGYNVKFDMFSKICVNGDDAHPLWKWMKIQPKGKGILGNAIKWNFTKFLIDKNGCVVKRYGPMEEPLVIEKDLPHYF
Sequence of Glutathione peroxidase 1 (Homo sapiens) (P07203 whole entry, looked up): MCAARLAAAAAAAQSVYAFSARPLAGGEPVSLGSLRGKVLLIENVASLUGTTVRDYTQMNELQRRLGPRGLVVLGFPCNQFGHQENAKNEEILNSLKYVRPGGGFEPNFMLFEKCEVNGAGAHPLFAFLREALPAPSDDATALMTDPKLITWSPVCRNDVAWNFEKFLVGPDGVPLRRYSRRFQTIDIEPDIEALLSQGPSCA
Sequence of Metallo-beta-lactamase type 2 (Klebsiella pneumoniae) (C7C422 whole entry, looked up): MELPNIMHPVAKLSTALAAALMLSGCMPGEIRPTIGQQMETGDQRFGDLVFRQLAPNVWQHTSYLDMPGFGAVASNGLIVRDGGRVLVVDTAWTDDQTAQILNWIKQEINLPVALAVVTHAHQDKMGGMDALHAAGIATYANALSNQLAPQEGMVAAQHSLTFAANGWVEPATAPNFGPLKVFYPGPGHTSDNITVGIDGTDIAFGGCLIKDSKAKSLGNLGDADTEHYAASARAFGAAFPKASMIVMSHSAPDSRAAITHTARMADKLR

SMILES	Potency [1]	Potency [2]	Potency [3]	Potency [4]	outcome [5]	Potency [6]
O=c1cc(-c2ccccc2)oc2c(O)c(O)ccc12	inactive	inactive	inactive	–	–	–
O=C(CCc1ccncc1)NNC(=O)N1Cc2ccccc2Oc2ccc(Cl)cc21	inactive	inactive	inactive	–	–	–
Fc1ccc(C(OCCCc2cnc[nH]2)c2ccc(F)cc2)cc1	inactive	inactive	inactive	–	–	–
CC(C)(NS(=O)(=O)c1ccc(Oc2ccc(F)cc2)cc1)C(=O)NO	inactive	inactive	inactive	–	–	–
CCCCCCCCCCCCCCCCCC(=O)OC(CC(=O)O)C[N+](C)(C)C (centres undefined)	inactive	inactive	inactive	–	–	–
CNC(=O)[C@H]1O[C@@H](n2cnc3c(NCc4cccc(I)c4)ncnc32)[C@H](O)[C@@H]1O	inactive	inactive	inactive	–	–	–
O=C(O)c1cc([N+](=O)[O-])ccc1NCCCc1ccccc1	inactive	inactive	inactive	–	–	–
CNC(=O)[C@H]1O[C@@H](n2cnc3c(NCc4ccc(N)cc4)ncnc32)[C@H](O)[C@@H]1O	inactive	inactive	inactive	–	–	–
CO[C@H]1O[C@@H]2O[C@]3(C)CC[C@@H]4[C@@H](C)CC[C@H]([C@H]1C)[C@]24OO3	inactive	inactive	inactive	–	–	–
CCCN(CC1CC1)c1nc(C)nc(Nc2c(Cl)cc(Cl)cc2Cl)c1Cl	inactive	inactive	inactive	–	–	–
C[N+]1(C)C2CC(OC(=O)[C@H](CO)c3ccccc3)CC1C1OC12 (some centres undefined)	inactive	inactive	inactive	–	–	–
COc1ccc(C(=O)/C(Cc2cc(OC)c(OC)c(OC)c2)=C(\C(=O)O)c2ccc3c(c2)OCO3)cc1	inactive	inactive	inactive	–	–	–
Cc1ccc(S(=O)(=O)/C=C/C#N)cc1	inactive	inactive	inactive	–	–	–
CO/N=C(\C(=O)N[C@@H]1C(=O)N2C(C(=O)O)=C(COC(C)=O)CS[C@H]12)c1csc(N)n1	inactive	8.06 µM (active)	inactive	–	–	–
O=C(CCCCCN1CCN(c2ccccc2-c2ccccc2)CC1)NC1CCCc2ccccc21 (centres undefined)	inactive	inactive	inactive	–	–	–
Brc1c(Br)c(Br)c2n[nH]nc2c1Br	inactive	inactive	inactive	–	–	–
O=C(Nc1ccncc1)c1cc([N+](=O)[O-])ccc1Cl	inactive	inactive	inactive	–	–	–
C[C@@H](CN1CCC(Cc2ccccc2)CC1)[C@@H](O)c1ccc(O)cc1	inactive	inactive	inactive	–	–	–
CC(C)(C)c1ccc(S(=O)(=O)/C=C/C#N)cc1	inactive	inactive	inactive	–	–	–
Nc1nc2ccc(Cl)cc2n2c(-c3ccccc3)nnc12	inactive	inactive	inactive	–	–	–
Cn1cc(C2=C(c3ccc(Cl)cc3Cl)C(=O)NC2=O)c2ccccc21	inactive	inactive	inactive	–	–	–
OC[C@H]1O[C@@H](n2cnc3c(NC4CCCC4)ncnc32)[C@H](O)[C@@H]1O	inactive	inactive	inactive	–	–	–
Clc1ccc(N2CCN(Cc3c[nH]c4ncccc34)CC2)cc1	inactive	inactive	inactive	–	–	–
CNc1ncnc2c1ncn2[C@@H]1O[C@H](CO)[C@@H](O)[C@H]1O	inactive	inactive	inactive	–	–	–

SMILES	Potency [1]	Potency [2]	Potency [3]	Potency [4]	outcome [5]	Potency [6]
O=C1NC(O)=NC1(c1ccccc1)c1ccccc1	inactive	inactive	inactive	–	–	–
Nc1ncnc2c1ncn2[C@@H]1O[C@H](COP(=O)(O)OP(=O)(O)OP(=O)(O)OP(=O)(O)OC[C@@H]2O[C@H](n3cnc4c(N)ncnc43)[C@@H](O)[C@H]2O)[C@@H](O)[C@H]1O	inactive	inactive	inactive	–	–	–
CC1OC1P(=O)(O)O (centres undefined)	inactive	inactive	inactive	–	–	–
COc1cccc(OC)c1OCCNCC1COc2ccccc2O1 (centres undefined)	inactive	inactive	inactive	–	–	–
Cn1c(=O)c2[nH]c(-c3ccccc3)nc2n(C)c1=O	inactive	inactive	inactive	–	–	–
CC(N)C(=O)OC(C)(C)Cc1ccc(Cl)cc1 (centres undefined)	inactive	inactive	inactive	–	–	–
CCCCCCCC/C=C\CCCCCCCC(=O)NCCO	inactive	inactive	inactive	–	–	–
O=[N+]([O-])c1ccc2c(c1)S(=O)(=O)C=C2	inactive	inactive	inactive	–	–	–
C[N+](C)(C)CCOP(=O)(O)OP(=O)([O-])OC[C@H]1O[C@@H](n2ccc(N)nc2=O)[C@H](O)[C@@H]1O	inactive	inactive	inactive	–	–	–
CCN(CC)c1ncnc2c1ncn2[C@@H]1O[C@H](COP(=O)(O)OP(=O)(O)C(Br)(Br)P(=O)(O)O)[C@@H](O)[C@H]1O	inactive	inactive	inactive	–	–	–
COc1ccc(NC(=O)/C=C/c2ccc(Cl)cc2)cc1	inactive	inactive	inactive	–	–	–
CC1(C)CCC=[N+]1[O-]	inactive	inactive	inactive	–	–	–
CCOC(=O)N1CCN(/[N+]([O-])=N/Oc2ccc([N+](=O)[O-])cc2[N+](=O)[O-])CC1	inactive	inactive	inactive	–	–	–
CCCCC#Cc1nc(NC)c2ncn([C@@H]3O[C@H](CO)[C@@H](O)[C@H]3O)c2n1	inactive	inactive	inactive	–	–	–
Brc1cc2c(cc1[C@H]1Nc3ccccc3[C@H]3C=CC[C@H]31)OCO2	inactive	inactive	inactive	–	–	–
O=c1[nH]c2cc([N+](=O)[O-])c([N+](=O)[O-])cc2[nH]c1=O	inactive	inactive	inactive	–	–	–
O=C(NOCC1CC1)c1cc(Br)c(F)c(F)c1Nc1ccc(I)cc1Cl	inactive	inactive	inactive	–	–	–
CN1C2CCC1CC(OC(=O)C(O)c1ccccc1)C2 (centres undefined)	inactive	inactive	inactive	–	–	–
COc1ccc(/C=C2\COc3ccc(C)cc3C2=O)cc1O	inactive	inactive	inactive	–	–	–
S=c1[nH]c(-c2ccccc2)cn1-c1ccccc1	inactive	inactive	inactive	–	–	–
CN1[C@@H](CC(=O)c2ccccc2)CCC[C@H]1C[C@H](O)c1ccccc1	inactive	inactive	inactive	–	–	–
Nc1nc(SCc2ccc([N+](=O)[O-])cc2)c2ncn([C@@H]3O[C@H](CO)[C@@H](O)[C@H]3O)c2n1	inactive	inactive	inactive	–	–	–
CC[C@H]1OC(=O)[C@H](C)[C@@H](O[C@H]2C[C@@](C)(OC)[C@@H](O)[C@H](C)O2)[C@H](C)[C@@H](O[C@@H]2O[C@H](C)C[C@H](NC)[C@H]2O)[C@](C)(O)C[C@@H](C)CN(C)[C@H](C)[C@@H](O)[C@]1(C)O	inactive	inactive	inactive	–	–	–
CCCCCC[C@@H](O)C/C=C\CCCCCCCC(=O)O	–	inactive	–	–	–	–

SMILES	Potency [1]	Potency [2]	Potency [3]	Potency [4]	outcome [5]	Potency [6]
CCN(CC)CCCCNc1ncc2cc(-c3c(Cl)cccc3Cl)c(NC(=O)NC(C)(C)C)nc2n1	inactive	20.2 µM (active)	7.18 µM (active)	inactive	inactive	inactive
CCNc1nc2c(ncn2[C@H]2C[C@H](O)[C@@H](CO)O2)c(=O)[nH]1	inactive	inactive	inactive	inactive	inactive	inactive
C=CC(C)=C[C@@]1(C)SC(=O)C(C)=C1O	inactive	–	inactive	–	–	–
COC(=O)C1=C(C)NC(C)=C(C(=O)OC)C1c1cccc(NC(=O)NCCCN2CCC(c3cccc(OC)c3)CC2)c1	inactive	inactive	inactive	inactive	inactive	inactive
CC[C@H]1OC(=O)[C@H](C)[C@@H](O[C@H]2C[C@@](C)(OC)[C@@H](O)[C@H](C)O2)[C@H](C)[C@@H](O[C@@H]2O[C@H](C)C[C@H](N(C)C)[C@H]2O)[C@](C)(O)C[C@@H](C)C(=O)[C@H](C)[C@@H](O)[C@]1(C)O	–	inactive	inactive	–	–	–
O=[N+]([O-])c1ccc(CNc2nc(NCc3cccc(C(F)(F)F)c3)nc3nc[nH]c23)cc1	inactive	inactive	inactive	inactive	inactive	inactive
C#C[C@]1(O)CC[C@H]2[C@@H]3CCc4cc(O)ccc4[C@H]3CC[C@@]21C	–	inactive	inactive	–	–	–
COCCOc1cc2ncnc(Cl)c2cc1OCCOC	–	inactive	inactive	–	–	–
C=C[C@@H]1CN2CC[C@@H]1C[C@H]2[C@H](O)c1ccnc2ccc(OC)cc12	–	inactive	inactive	–	–	–
NS(=O)(=O)c1ccc(-n2nc(C(F)(F)F)cc2-c2ccc(Cl)cc2)cc1	inactive	inactive	inactive	inactive	inactive	inactive
CCCC(=O)OC[C@@H](OC(=O)CCC)[C@@H](OC(=O)CCC)[C@H](Cn1c2nc(=O)[nH]c(=O)c-2nc2cc(C)c(C)cc21)OC(=O)CCC	–	inactive	–	–	–	–
CCCCCCCCCCCC(=O)[O][Sn]([CH2]CCC)([CH2]CCC)[O]C(=O)CCCCCCCCCCC	–	inactive	–	–	–	–
O=C1NC(=O)/C(=C/c2ccc(-c3ccc(F)cc3O)o2)S1	inactive	–	inactive	–	–	–
COc1cc(/C=C/C(=O)CC(=O)/C=C/c2ccc(O)c(OC)c2)ccc1O	–	inactive	–	–	–	–
O=C(Nc1ccc2c(c1)CCN(Cc1ncn[nH]1)C2)c1ccccc1-c1ccc(C(F)(F)F)cc1	inactive	inactive	inactive	inactive	inactive	inactive
O=C1C(SCCO)=C(SCCO)C(=O)c2ccccc21	inactive	–	inactive	–	–	–
Cc1cc(NC2CCCCC2)nc(-n2nc(C)cc2C)n1	–	inactive	inactive	–	–	–
CN(CCCOc1ccc(Cc2ccccc2)cc1)CCC(=O)O	inactive	inactive	inactive	inactive	inactive	inactive
CSc1nc(N)c2ncn([C@@H]3O[C@H](COP(=O)(O)OP(=O)(O)OP(=O)(O)O)[C@@H](O)[C@H]3O)c2n1	–	inactive	inactive	–	–	–
Nc1cc(-c2ccncc2)c[nH]c1=O	–	inactive	inactive	–	–	–
O=C(O)CCCC[C@@H]1CCSS1	inactive	–	inactive	–	–	–
CN1CCc2cccc3c2C1Cc1ccc(O)c(O)c1-3 (centres undefined)	inactive	inactive	inactive	–	–	–
COc1ccc(/C=C/C(=O)Nc2ccccc2C(=O)O)cc1OC	inactive	inactive	inactive	3.01 µM (active)	inactive	21.3 µM (active)
CC1(C)S[C@@H]2[C@H](NC(=O)[C@H](N)c3ccccc3)C(=O)N2[C@H]1C(=O)O	–	inactive	–	–	–	–
